Records with an inconclusive call do not appear. Active and inactive are the calls of the source. Rule for the calls: active = hit-call score of the fitted dose curve at least 0.9, where 1 is the maximum; inconclusive = response in the unintended direction; inactive = score below 0.9.
molecular target: Bile acid receptor (Homo sapiens) (UniProt Q96RI1); assay: OT_FXR_FXRSRC1_1440: Odyssey Thera (OT) 24-hour HEK293T Protein-Complementation Assay for Farnesoid X receptor/SRC-1 Co-activator (AID 2283384)
Description: OT_FXR_FXRSRC1_1440 is a cell-based assay that uses HEK293T, a human kidney cell line, with measurements taken at 24 hours after chemical dosing in a 384-well plate.OT_FXR_FXRSRC1_1440 is one of one assay component(s) measured or calculated from the OT_FXR_FXRSRC1_1440 assay. It is designed to make measurements of protein fragment complementation, a form of binding reporter, as detected with fluorescence intensity signals by Protein-fragment Complementation technology.Data from the assay component OT_FXR_FXRSRC1_1440 was analyzed into 1 assay endpoint. This assay endpoint, OT_FXR_FXRSRC1_1440, was analyzed in the positive analysis fitting direction relative to DMSO as the negative control and baseline of activity. Using a type of binding reporter, measures of receptor for gain-of-signal activity can be used to understand the binding at the pathway-level as they relate to the gene NR1H4. Furthermore, this assay endpoint can be referred to as a primary readout, because the performed assay has only produced 1 assay endpoint. To generalize the intended target to other relatable targets, this assay endpoint is annotated to the nuclear receptor intended target family, where the subfamily is non-steroidal.
Protein-fragment complementation assay, or PCA, is a method for the identification and quantification of protein-protein interactions. In the PCA, the proteins of interest ("bait" and "prey") are each covalently linked to fragments of a third protein (e.g. DHFR, which acts as a "reporter"). Interaction between the bait and the prey proteins brings the fragments of the reporter protein in close proximity to allow them to form a functional reporter protein whose activity can be measured.

Sequence of Bile acid receptor (Homo sapiens) (Q96RI1 whole entry, looked up, the tested form may be a part): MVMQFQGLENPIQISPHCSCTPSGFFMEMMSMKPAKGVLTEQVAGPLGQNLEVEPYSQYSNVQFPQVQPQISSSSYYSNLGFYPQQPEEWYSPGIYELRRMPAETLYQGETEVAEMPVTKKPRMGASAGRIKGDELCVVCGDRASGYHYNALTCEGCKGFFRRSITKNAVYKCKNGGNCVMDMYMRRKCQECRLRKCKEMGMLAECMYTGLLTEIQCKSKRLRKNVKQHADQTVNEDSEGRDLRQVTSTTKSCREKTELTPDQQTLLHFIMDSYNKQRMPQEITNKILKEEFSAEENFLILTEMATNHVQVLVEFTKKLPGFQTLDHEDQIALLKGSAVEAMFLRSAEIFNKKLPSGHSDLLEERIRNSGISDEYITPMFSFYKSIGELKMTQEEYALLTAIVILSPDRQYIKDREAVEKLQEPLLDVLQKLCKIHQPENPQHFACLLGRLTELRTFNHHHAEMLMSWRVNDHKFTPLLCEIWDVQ

Structure (SMILES) | outcome | AC50
Oc1cccc2ccccc12 | inactive | 
O=C(Oc1ccccc1)c1ccccc1 | inactive | 
CCO[Si](CCCN)(OCC)OCC | inactive | 
Cc1cc2nc3c(=O)[nH]c(=O)nc-3n(C[C@H](O)[C@H](O)[C@H](O)CO)c2cc1C |  | 52.7 µM (active)
O=C1NC(=O)C2CC=CCC12 (configuration not stated) | inactive | 
c1ccc(CNc2ncnc3nc[nH]c23)cc1 | inactive | 
COC(=O)[C@]1(C)CCC[C@@]2(C)[C@H]1CC=C1C=C(C(C)C)CC[C@@H]12 |  | 12.8 µM (active)
CC/C=C\CCO | inactive | 
Sc1nc2ccccc2s1 | inactive | 
CCCCCC[C@@H](O)C/C=C\CCCCCCCC(=O)O | inactive | 
CC(=O)OC(C)(C)Cc1ccccc1 | inactive | 
O=C(CC(C(=O)OC1CCCCC1)S(=O)(=O)O)OC1CCCCC1 (configuration not stated) | inactive | 
